# A selection: hits, their analogues and other compounds. The true share with any hit is near 19%.
# HT1080-NT tox: kills 2HG-producing HT-1080-NT fibrosarcoma cells. HT-1080-NT fibrosarcoma viability, CellTiter-Glo ATP luminescence, 48 h. 360,000 tested, 1.6% active. AID 686970. Potency, µM (series often up to 46.1 µM), inactives show at the highest dose activity, negative = less viability, usual class: cytotoxic;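 note: NT is the 2HG producing partner of a matched IDH1 knockdown line; potency is the fitted concentration of half-maximal effect; 0% = DMSO-treated cells and -100% = media-only wells without cells; nearly all actives have a fitted effect of over 55% in size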
#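 Compounds were tested in concentration-response format on HT-1080-NT cells for 48 hours at 37 degrees C. Cell viability came from CellTiter-Glo luminescence; curves were classified by r2, response magnitude and activity.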
# TDP1 cell CPT: DT40-hTDP1 cell growth loss with CPT | 420,000 tested, 12% active | Potency, µM (titrated, usually from 46.2 µM), inactives show at the highest dose activity change, negative = growth inhibition, hits mostly inhibitors | chicken DT40 Tdp1-/-;hTDP1 cells + 20 nM CPT, ATP luminescence, 48 h | AID 686979; note: potency is the fitted concentration of half-maximal effect; nearly all actives have a fitted effect of over 55% in size
#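 Cell growth measured by CellTiter-Glo luminescence after a minimum 48 h, 37 C compound exposure with 20 nM CPT in Tdp1-knockout DT40 cells stably expressing hTDP1, seeded 400/well; qHTS titration format.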
# TDP1 cell noCPT: qHTS for Inhibitors of human tyrosyl-DNA phosphodiesterase 1 (TDP1): qHTS in cells in absence of CPT | DT40 Tdp1-/- hTDP1 cells, no CPT, ATP luminescence, 48 h | 420,000 tested, 15% active | Potency, µM (highest dose often 46.2 µM), without a hit: top-dose activity change, negative = growth inhibition, hits mostly inhibitors; note: potency is the fitted concentration of half-maximal effect; nearly all actives have a fitted effect of over 55% in size
#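 Cells were dispensed at 400 per well, compounds added by pin tool, plates incubated ≥48 hr at 37 °C, then CellTiter-Glo added for 30 min at room temperature before luminescence reading. Line: DT40 Tdp1-/- complemented with hTDP1; camptothecin omitted.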
# HT1080 IDH1KD tx: kills HT-1080 cells with IDH1 knockdown; HT-1080 IDH1 knockdown viability, ATP luminescence, 48 h; AID 686971; Potency, µM (series often up to 46.1 µM), inactives show top-dose activity, negative = toxicity, hits mostly cytotoxic; 360,000 tested, 2% active;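 note: potency is the fitted concentration of half-maximal effect; 0% = DMSO wells and -100% = cell-free medium wells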
#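 Assay cells: HT-1080 with IDH1 knockdown, 750 per well, RPMI/5% FBS. Exposure: 48 h at 37 °C following 2 h pre-incubation. Read: CellTiter-Glo luminescence; fitted concentration-response, curve class assigned.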
# IL-1B inflam inh: inhibitors of inflammasome signaling (IL-1 beta secretion); AID 743279; activity change, % at 57.5 µM; 360,000 tested, 4.7% active; THP-1 LPS/ATP IL-1B secretion, AlphaLISA, 16 h; hits give low values; in the data active = activity change below about -50%; inconclusive = mostly about -30% to -49%
#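 Secreted IL-1B measured by AlphaLISA bead assay after 16 h compound exposure of THP-1 cells; compounds (final up to 57.5 uM) added 1 h before LPS (250 ng/mL) and ATP (1.25 mM) stimulation; lower signal means less secretion.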
# An asterisk follows results filed as active; ? = inconclusive; . = no result shown; [ ] = dose if it differs, or a comment. Unless noted, calls come from the whole dose curve; as a rule, active = well fitted curve in the direction sought with a large enough effect; inconclusive = small, poorly fitted or top-dose-only effect, or another doubt; inactive = no such curve, though single readings can be large; an effect the other way counts as inactive or inconclusive. Unless noted, % is set by controls: 0 for no effect and ±100 for the full control effect.
SMILES,HT1080-NT tox,TDP1 cell CPT,TDP1 cell noCPT,HT1080 IDH1KD tx,IL-1B inflam inh
COCCn1c(SCC(=O)NN2C(=O)NC(C)(c3ccccc3)C2=O)nnc1-c1ccncc1 (configuration not stated),2.4%,-7.3%,-3.8%,0.0%,-8.3
CCCCN(C)CC(O)Cn1cc(/C=C/C(=O)c2ccc(OC)c(OC)c2)c2ccccc21 (configuration not stated),.,18.4µM*,20.6µM*,.,.
Cc1cc(-c2onc3ccc(Cl)cc23)ccc1O,-14.5%,?,?,-24.9%,?
CC1(C(=O)Nc2cccc3cccnc23)CCN1Cc1ccccc1OC(F)F (configuration not stated),?,?,14.6µM*,?,-9.3
COc1ccccc1NCCC(=O)OCC(=O)Nc1ccccc1F,1.0%,-13.1%,-17.5%,2.2%,-3.4
CCOC(=O)c1cc(-c2ccccc2)sc1NC(=S)Nc1cc(C)ccn1,26.3%,?,10.3µM*,13.2%,0.0
CCCNC(=O)c1ccc(N2CCC3(CC2)CC(c2ccccc2)=NO3)c(NC(=O)c2ccc(Br)cc2)c1,-2.2%,?,-15.9%,1.4%,-6.5
COc1ccc(NC(=O)c2csc3c2CCCCC3)c(OC)c1,1.1%,-26.4%,?,-7.5%,-174.7*
C/C=C/c1ccc(OCCOc2cccc3cccnc23)c(OC)c1,-18.0%,?,?,-16.8%,-62.0*
CCOC(=O)C1CCCN(C(=O)Cn2ncn3c(cc4sc(CC)cc43)c2=O)C1 (configuration not stated),.,20.6µM*,?,.,.
Cc1nn(-c2ccccc2)c(N)c1Sc1ccccc1[N+](=O)[O-],-8.0%,?,16.4µM*,-15.1%,10.4
COC(=O)c1cc(CNC(=O)c2cccc3ccccc23)cc(NC(=O)c2ccccc2OC)c1,.,10.2%[9.04 µM],?,.,.
CCN(CC)c1ccc(-c2nc3cnccn3c2NC2CCCC2)cc1,8.1%,20.6µM*,?,2.6%,?
O=C(c1ccc(S(=O)(=O)Nc2ccccc2)cc1)N1CCC1,4.7%,?,-19.6%,5.3%,-8.2
N#Cc1ccc(CN2CCC3(CC2)CCN(C(=O)c2ccco2)CC3)cc1,.,1.1%,?,.,.
CCOC(=O)c1cc(-c2ccccc2)sc1NC(=O)CC(C)C,-0.1%,-16.2%,?,0.1%,9.5
O=C(CCc1nnc2ccc(NCc3ccco3)nn12)Nc1ccccc1F,-8.7%,-22.6%,-27.9%,0.0%,3.5
COc1ccc(C(=O)Nc2cccc(-c3ccc4nncn4n3)c2)cc1,-9.2%,14.6µM*,14.6µM*,?,20.6
CCCNc1nc2c(c(=O)n(C)c(=O)n2C)n1CCC(C)C,-12.8%,16.4µM*,16.4µM*,-7.9%,-15.1
Cn1cccc1C(=O)N1CCC2(CC1)CN(C(c1ccccc1)c1ccccc1)C2,.,?,11.6µM*,.,.
O=C(Nc1ccc(S(=O)(=O)N2CCOCC2)cc1)c1ccc(F)cc1,-21.3%,6.1%,-26.6%,2.3%,-14.1
O=C1C2C3C=CC(C2C(=O)N1C1CCCCC1)C1C2C(=O)N(C4CCCCC4)C(=O)C2C31 (configuration not stated),7.7%,?,?,3.0%,16.4
CC(=O)c1ccc(NC(=O)c2noc3c2CSc2ccccc2-3)cc1,.,14.6µM*,9.2µM*,.,.
O=C(NNc1ccccc1)C(=O)NNc1ccccc1,-18.1%,-5.8%,?,1.16µM*,-15.3
CC(=O)Nc1cccc(C(=O)N2CCN(S(=O)(=O)c3ccc(C4CCCCC4)cc3)CC2)c1,-27.5%,?,23.1µM*,-16.3%,11.1
SMILES,HT1080-NT tox,TDP1 cell CPT,TDP1 cell noCPT,HT1080 IDH1KD tx,IL-1B inflam inh
CCOC(=O)/C(=C\C=C\c1ccccc1)NC(=O)c1ccccc1,-1.7%,?,?,-3.1%,-89.9*
CSc1nc(N)c2ncn([C@H]3O[C@H](COP(=O)(O)OP(=O)(O)OP(=O)(O)O)[C@@H](O)[C@@H]3O)c2n1,.,-0.4%,?,.,.
Cc1sc(NC(=O)c2ccco2)c(C(c2ccncc2)N2CCOCC2)c1C (configuration not stated),6.5%,-27.3%,?,-12.0%,17.6
CSCCC(NC(=O)c1ccccc1Br)C(=O)NCC(c1ccco1)N1CCCCC1 (configuration not stated),2.1%,-8.5%,3.7%,7.6%,-2.4
COc1ccc(C(=O)C2CCCN(S(=O)(=O)c3ccc(C(C)=O)cc3)C2)c(C)c1 (configuration not stated),-2.3%,16.4µM*,11.6µM*,-12.0%,?
CCCC(=O)N1CCCC(c2nc(-c3cccs3)no2)C1 (configuration not stated),16.4%,?,25.9µM*,6.9%,-14.2
O=C(c1ccc(COc2ccccc2Br)o1)N1CCN(c2ccccn2)CC1,-8.2%,-24.8%,-17.2%,-5.9%,17.4
CN(c1ccc(C(=O)NCCSCc2c(F)cccc2Cl)cc1)S(C)(=O)=O,5.6%,?,?,4.0%,?
O=C(c1ccc(Cl)c(S(=O)(=O)N2CCCCC2)c1)N1CCCC(C(F)(F)F)C1 (configuration not stated),-3.1%,-20.9%,?,-3.7%,32.8
CSc1nc(C)cc(OCC(=O)N/N=C/c2ccccc2O)n1,?,2.91µM*,?,?,48.7
Cc1ccc(S(=O)(=O)N2CCCCC2)cc1NC(=O)CCNC(=O)c1ccc([N+](=O)[O-])cc1,-5.5%,23.1µM*,16.4µM*,-2.7%,8.0
COc1ccc(C(=O)C(/C=N/O)=N/Nc2ccc(F)cc2)cc1,-11.0%,-29.3%,-28.7%,-15.6%,37.8
CCN1CCN(c2ccc(S(=O)(=O)N3CCCCC3)cc2NC(=O)CC(NC(C)=O)c2ccccc2)CC1 (configuration not stated),-3.1%,-0.6%,-15.0%,-2.5%,-6.3
CC(c1ccccc1)C1C(C#N)=C(N)OC2=C1C(=O)CC(C)(C)C2 (configuration not stated),-1.2%,-5.5%,5.6%,0.3%,-16.8
COc1ccccc1C(=O)Nc1ccnn1C1CCN(CCCC2CCCC2)CC1,-6.3%,?,?,-12.0%,0.1
COc1ccc(-c2coc3c(C)c4oc(=O)c(CC(=O)O)c(C)c4cc23)cc1,-1.8%,-5.1%,-9.8%,-3.1%,5.0
O=C(NN1C(=O)c2ccccc2NC1c1ccco1)c1ccccc1 (configuration not stated),17.0%,-4.9%,1.8%,?,0.0

# Assay outcomes deposited in PubChem by National Center for Advancing Translational Sciences (NCATS).
